Screening data from PubChem BioAssay.
Cardiac RTF inh: cardiac RTF calcium desensitization | inhibition, % at 7.15 µM | P19429+P45379 | IANBD-labeled cardiac RTF, Ca2+ fluorescence | hit rate 0.12% among 340,000;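 active means inhibition above the mean inhibition of all tested compounds plus 3 SD, cut at about 17% in these data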;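 further: assay run at fixed EC70 calcium of 1.6 mM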
CRFBP-R2 block: antagonists of CRF-binding protein/CRF-R2 receptor complex | HEK293 CRF-R2/CRF-BP, CRF-induced calcium fluorescence | inhibition, % at 11.8 µM | hit rate 0.59% among 350,000 | AID 588475;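 active means inhibition of the ligand-induced calcium signal above about 50% at the single tested concentration, limit read from the data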
CRFBP-R2 agonist: CRF-BP/CRF-R2 complex agonism | HEK293 CRF-R2/CRF-BP, calcium dye fluorescence (FLIPR); percent of saturating CRF peptide response | activation, % at 13.2 µM | hit rate 0.46% among 350,000 | AID 588473;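 active means activation of at least 50%, plus an integration ratio under a set limit after plate pattern correction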
cardiac RTF act: cardiac RTF calcium sensitization | IANBD-labeled TnC RTF fluorescence at EC20 calcium; 0% EC20 calcium, 100% full calcium | activation, % at 7.2 µM | hit rate 0.24% among 340,000 | AID 493008;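 active means activation above the mean over all tested compounds plus 3 SD, cut at about 30% in these data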;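 further: rise in fluorescence read as greater calcium sensitivity of cardiac thin filaments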
Large screens that a line does not name were inactive. Most compounds without a hit are left out; they make up all but 1.3% or so of the library.

CCN(CC)C(=S)Sc1c(-c2ccccc2)c2cc(Cl)ccc2[nH]c1=O	CRFBP-R2 agonist 71
O=c1cc(-c2ccc(F)cc2)oc2ccccc12	CRFBP-R2 block 98.9
O=C(O)CSc1c(-c2ccccc2)c2cc(Cl)ccc2[nH]c1=O	none
COc1ccc(NC(=O)c2cc(C(=O)Nc3ccc(OC)cc3OC)cc([N+](=O)[O-])c2)c(OC)c1	CRFBP-R2 block 50
C[C@@H](C(=O)Nc1nccs1)N1C(=O)C2CC=CCC2C1=O (stereo not given in full)	none
O=C(NC(=S)Nc1ccc(Cl)c(C(=O)O)c1)c1cccc(COc2ccccc2)c1	none
O=C1C2CC(O)CN2C(=S)N1Cc1ccccc1 (stereo not given)	none (no result: Cardiac RTF inh, cardiac RTF act)
O=C(NC1CCOCC1)C1CCC(=O)N(CCc2cccc(F)c2)C1 (stereo not given)	none
C=CCC1NS(=O)(=O)O[C@H](CCCC)[C@@H]1O (stereo not given in full)	none
CC1=Nc2ccccc2/C1=C\c1nc(-c2ccc(C(F)(F)F)cc2)oc1O	CRFBP-R2 agonist 121.1, cardiac RTF act 155.9
O=C(NCc1ccccc1OC(F)(F)F)C1CCC(=O)N(C2CC2)C1 (stereo not given)	none
CC(=O)N1C(=O)C(=C2C=C(C)OC(C)=C2)c2ccccc21	cardiac RTF act 66
O=C(Nc1cc(S(=O)(=O)Nc2ccc(Cl)cc2)ccc1N1CCCCC1)c1ccc(F)cc1Cl	none
COc1ccccc1/C=C/c1nc(S(=O)(=O)c2ccccc2)c(N(C)C)o1	CRFBP-R2 block 71.9
CCCN1C(=O)c2ccccc2NC1c1ccc(OC)c(CSc2ccccn2)c1 (stereo not given)	CRFBP-R2 block 50
COc1ccccc1NC(=O)C(C)Sc1nnnn1C (stereo not given)	none
Cc1nn(-c2ccccc2)c(N2CCCC2)c1/C=N/Nc1ccc(S(N)(=O)=O)cc1[N+](=O)[O-]	CRFBP-R2 block 59.6
Cc1cccc(CSC(Nc2ccc(F)cc2)=C(C#N)C#N)c1	CRFBP-R2 block 67, CRFBP-R2 agonist 73
COc1ccccc1N1C(C)=CC(=C(C#N)c2nc3ccccc3s2)C=C1C	CRFBP-R2 agonist 108.5, cardiac RTF act 52.9
O=C(c1ccc(-n2cncn2)c([N+](=O)[O-])c1)N1CCN(S(=O)(=O)c2cccc(F)c2)CC1	none
CN1CCc2c(sc(NC(=O)c3ccc(S(=O)(=O)N4CCCCCC4)cc3)c2C(N)=O)C1	CRFBP-R2 agonist 127
C/C(=N\N=C1\NC(=O)C(CC(=O)Nc2ccccc2F)S1)C1CCCCC1 (stereo not given)	none
COc1ccc(C(=O)NC(=S)NNC(=O)c2ccccc2O)cc1	CRFBP-R2 agonist 59
CC1CCCCN1C(=O)c1ccc(C(=O)c2ccccc2)cc1 (stereo not given)	none
Cc1cc(NC(=O)CN2CCN(S(=O)(=O)c3ccc4ccccc4c3)CC2)no1	CRFBP-R2 block 50
Nc1nc(Nc2ccccc2Cl)cc(=O)[nH]1	CRFBP-R2 block 100
CC(C)c1ccc(NC(=O)c2snc3ccc(Cl)cc23)cc1	none
CCC(C)NC(=O)Cn1cnc2sc(C)c(S(=O)(=O)N3CCCCC3)c2c1=O (stereo not given)	CRFBP-R2 block 62
Nc1nc(-c2ccc3c(c2)OCCO3)cs1	CRFBP-R2 block 76
CCOc1ccccc1C(=O)NC(C(=O)N(C)c1c(N)n(Cc2ccccc2)c(=O)[nH]c1=O)C(C)C (stereo not given)	none
C=CCN1C(=O)c2cccc3c(N4CCCCC4)ccc(c23)C1=O	CRFBP-R2 agonist 256, cardiac RTF act 74
O=C(O)c1cc(-c2ccc(/C=C3/SC(=S)N(Cc4ccccc4)C3=O)o2)ccc1Cl	CRFBP-R2 agonist 209
COCCNc1c(-c2cc3ccc(C)c(C)c3[nH]c2=O)nc2ccccn12	none
O=C1/C(=C/c2ccc(N3CCCC3)cc2)NC(=S)N1C1CC1	CRFBP-R2 agonist 176.2, cardiac RTF act 55.9
O=C(CNc1cccc(S(=O)(=O)N2CCCC2)c1)Nc1ccc(F)cc1F	none
CC(=O)c1ccc(N2CCN(C(=O)c3ccc(-c4ccccc4)cc3)CC2)cc1	none
CCN(CC)C(=O)C1=C(C)N(Cc2ccccc2)C(=O)C(CC(=O)NCC2CCCCC2)C1 (stereo not given)	none (no result: Cardiac RTF inh, cardiac RTF act)
CCc1ccc(NC(=O)C(C)OC(=O)/C=C/c2ccc(O)c(OC)c2)cc1 (stereo not given)	CRFBP-R2 agonist 92
C=CCNC(=O)c1cccc2c1C(=O)c1ccc(N3CCOCC3)cc1S2(=O)=O	CRFBP-R2 block 98
O=C(Nc1ccc(S(=O)(=O)Nc2cnc3ccccc3n2)cc1)c1ccc(Cl)c([N+](=O)[O-])c1	none
Cc1ccc(N2C(=N)/C(=C3/Nc4ccccc4S3)C(c3ccccc3)C2=O)cc1 (stereo not given)	none
Cc1nc(N)sc1-c1csc(Nc2cccc(C(=O)O)c2)n1	none
COc1cccc(-c2noc(CCC(=O)NCCc3ccccc3)n2)c1	none
COc1ccc(Br)cc1S(=O)(=O)NCCc1cccs1	none
O=C(O)c1ccc(Cl)c(NC(=S)NC(=O)c2cccc(COc3ccccc3)c2)c1	CRFBP-R2 block 52
O=C(COc1ccc(Cl)cc1Cl)N1CCN(C(=O)c2ccco2)CC1	none
CC(C)(C)c1ccc(-n2nc(C#N)c(Cl)cc2=O)cc1	CRFBP-R2 agonist 51.3 (no result: Cardiac RTF inh, cardiac RTF act)
O=C(c1csc2ccccc12)N1CCN(c2ccc(Cl)c(Cl)c2)CC1	none
O=C(O)CCN1C(=O)/C(=C/c2ccc(-c3nc4ccccc4s3)o2)SC1=S	none
O=C(Nc1ccccc1C(=O)O)c1ccc(Br)c(S(=O)(=O)NCc2ccccc2)c1	none
COc1ccccc1-n1c(=O)c(C#N)c(-c2ccc([N+](=O)[O-])cc2)c2cc(C(=O)c3cc(F)ccc3O)cnc21	none
CCCOc1cc(N)ccc1C(=O)OCCN(CC)CC	none
CC1=CC(=C(C#N)c2nc3ccccc3s2)C=C(C)N1c1ccc(F)cc1	cardiac RTF act 110.3
Cc1ccccc1Oc1cc(NC(=O)CCCn2nc(C)c([N+](=O)[O-])c2C)cc([N+](=O)[O-])c1	CRFBP-R2 block 51
Clc1ccc(N=c2ssnc2Cl)cc1	CRFBP-R2 agonist 66.8
Cc1nnc(SCC(=O)NC(=O)Nc2ccc3c(c2)OCCO3)n1N	none
O=C(CC1CCCC1)Nc1ccc(Cl)c(S(=O)(=O)N2CCOCC2)c1	none
O=C1c2cccc3c(N4CCCCC4)ccc(c23)C(=O)N1c1cccc(O)c1	CRFBP-R2 agonist 161, cardiac RTF act 59
COc1ccc(/C=C2\SC(=S)N(CC(=O)Nc3nnc(C)s3)C2=O)cc1	none
O=C(CCC(=O)c1ccc(F)cc1)NC1CCCN(Cc2ccccc2F)C1 (stereo not given)	none
O=C(C[C@H]1C[C@@H]2c3cc(NS(=O)(=O)c4ccccc4)ccc3O[C@@H]2[C@H](CO)O1)N1CCOCC1	CRFBP-R2 block 52 (no result: Cardiac RTF inh, cardiac RTF act)
C/C(CC(=O)Nc1cccc(Cl)c1Cl)=N\NC(=O)c1ccccc1N	none
CCOC(=O)/C(=C/C=C1\Sc2ccccc2N1CC)C(C)=O	CRFBP-R2 agonist 238, cardiac RTF act 128
O=C(NCCc1csc(-c2ccccc2)n1)c1c(F)cccc1Cl	CRFBP-R2 block 88.4
CCOc1ccc(N2CC(C(=O)Nc3nnc(Cc4ccccc4)s3)CC2=O)cc1 (stereo not given)	none
CCOc1ccc(N(C)c2ccc(/C=C3/SC(=S)NC3=O)cc2)cc1	CRFBP-R2 agonist 68, cardiac RTF act 45
COc1ccc(C(=O)/C(C#N)=N/Nc2cccc([N+](=O)[O-])c2)cc1	CRFBP-R2 block 57
COc1ccc(-c2noc(CCC(=O)NCCc3ccccc3)n2)cc1	cardiac RTF act 38
